Screens (PubChem BioAssay)
Rows were chosen to be rich in hits. Some 1.3% of all compounds tested hit in one or more screens of this group.
NCOA2 inhibitor: human SRC2 (NCOA2) inhibition | inhibition, % at 9 µM | HEK293 GAL4-SRC2 luciferase reporter, luminescence | 370,000 compounds, 0.17% hits | Q15596;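 active means inhibition above the mean inhibition of all tested compounds plus 3 SD, set per campaign, cut at about 52% in these data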;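 further: 0% = DMSO treated cells and 100% = cells given Gossypol at 36 µM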
LRH-1 inv ag: inverse agonists of human LRH-1 (NR5A2) | O00482 | 360,000 compounds, 0.13% hits | HEK293T StAR-luciferase reporter, LRH-1 transfected, 24 h | inhibition, % at 3.6 µM | AID 602396;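 active means inhibition above the mean inhibition of all tested compounds plus 3 SD, cut at about 73% in these data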;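 further: 0% = DMSO wells and 100% = reporter-only cells lacking LRH-1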
Target sequence (O00482 whole entry, looked up): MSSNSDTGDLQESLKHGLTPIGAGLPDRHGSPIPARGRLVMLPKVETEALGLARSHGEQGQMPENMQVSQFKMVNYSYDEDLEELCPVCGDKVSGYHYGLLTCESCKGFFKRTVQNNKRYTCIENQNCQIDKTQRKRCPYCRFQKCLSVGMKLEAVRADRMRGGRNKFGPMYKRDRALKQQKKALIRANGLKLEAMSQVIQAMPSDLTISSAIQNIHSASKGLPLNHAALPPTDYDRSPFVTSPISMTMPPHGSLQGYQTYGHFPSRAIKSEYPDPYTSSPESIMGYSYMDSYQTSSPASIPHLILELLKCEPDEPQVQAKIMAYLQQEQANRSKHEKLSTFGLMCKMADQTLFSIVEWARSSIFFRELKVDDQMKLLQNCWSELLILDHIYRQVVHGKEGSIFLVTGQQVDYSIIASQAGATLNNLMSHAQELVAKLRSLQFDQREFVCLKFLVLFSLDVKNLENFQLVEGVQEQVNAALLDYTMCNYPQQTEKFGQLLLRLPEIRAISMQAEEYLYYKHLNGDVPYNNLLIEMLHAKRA
Gli-Sufu block: antagonists of Gli-Sufu signaling; AID 588413; inhibition, % at 5 µM; 340,000 compounds, 0.74% hits; Sufu-KO-LIGHT fibroblasts, Gli luciferase reporter luminescence;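 active means inhibition above about 55%, limit read from the data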;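 further: 0% = DMSO-treated cells and 100% = wells with medium but no cells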
NR2F2 inh: NR2F2 (human) inhibition, primary screen. 370,000 compounds, 0.7% hits. P24468. inhibition, % at 8.6 µM. AID 686940. HEK293T NGFI-A luciferase reporter, luminescence;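 active means inhibition above a per-plate cutoff, mean inhibition of test wells between control levels plus 3 SD, cut at about 38% in these data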;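 further: cells cotransfected with COUP-TFII expression vector driving the NGFI-A reporter; 0% = median of COUP-TF2 test wells and 100% = reporter-only cells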
SRC1 inh: inhibits human SRC1 coactivator. HEK293 GAL4-SRC1 luciferase reporter, luminescence. inhibition, % at 3.6 µM. Q15788. 360,000 compounds, 0.12% hits. AID 588354;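 active means inhibition above the campaign mean plus 3 SD, with each screening campaign given its own cutoff, cut at about 60% in these data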;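 further: 0% = DMSO treated cells and 100% = gossypol at 36 µM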
NCOA3 inh: inhibitors of human steroid receptor coactivator 3 (SRC3). 360,000 compounds, 0.17% hits. HEK293 GAL4-SRC3 luciferase reporter, luminescence. inhibition, % at 3.6 µM. AID 588352. Q9Y6Q9;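 active means inhibition above a per-campaign cutoff, the mean of all compounds plus 3 SD, cut at about 60% in these data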;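 further: 0% = DMSO-treated cells and 100% = gossypol-treated cells at 36 µM; higher means less SRC3-driven luciferase light from the GAL4 reporter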
Gli-Sufu confirm: confirmation of Gli-SUFU pathway antagonists; shares compounds with Gli-Sufu block; Sufu-KO-LIGHT cells, Gli luciferase reporter, luminescence; inhibition, % at 5 µM; 2,500 compounds, 40% hits;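 active means mean inhibition at 5 µM reaching about 45%, limit read from the data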;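 further: plate controls were DMSO-treated cells for no effect and wells lacking cells for full effect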
Gli cytotox: cytotoxic in Gli-SUFU antagonist counter-screen; shares compounds with Gli-Sufu block; Sufu-KO-LIGHT cells cytotoxicity, ATP luminescence; cytotoxicity, % at 5 µM; 2,500 compounds, 32% hits; AID 651994;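 active means mean cytotoxicity at 5 µM above about 25%, limit read from the data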;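 further: cells exposed to compound overnight for roughly 16 to 18 hours; plate controls were DMSO wells with cells for no effect and medium without cells for full effect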
Wnt3a counter: Wnt3a reporter inhibition counter-screen; shares compounds with Gli-Sufu block; inhibition, % at 6.25 µM; 2,500 compounds, 20% hits; Wnt-LIGHT cells, Wnt3a-driven luciferase reporter, luminescence;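 active means mean inhibition above about 25%, limit read from the data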
VP16 Luc counter: counter-screen for COUP-TFII antagonists: inhibitors of VP16; shares compounds with NR2F2 inh; HEK293 Gal4-VP16 luciferase reporter, luminescence; inhibition, % at 8.5 µM; 2,500 compounds, 25% hits; AID 687007; in the data active means inhibition above about 13%
COUP-TFII conf: confirmation of human COUP-TFII (NR2F2) inhibitors; shares compounds with NR2F2 inh; HEK293 NGFI-A luciferase reporter, luminescence; inhibition, % at 8.5 µM; 2,500 compounds, 45% hits;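 active means mean inhibition over three repeats above a set limit taken from the earlier primary screen, cut at about 38% in these data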;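 further: 100% = cells given the luciferase reporter alone without the COUP-TF2 vector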
Active calls of the source: *; · = no result given.

SMILES | NCOA2 inhibitor | LRH-1 inv ag | Gli-Sufu block | NR2F2 inh | SRC1 inh | NCOA3 inh | VP16 Luc counter | COUP-TFII conf | others
CC1CCOC(=O)C=CC=CC(=O)OC2CC3OC4C5OC5(C)C(O)CC4(COC(=O)C1O)C2(C)C31CO1 (stereo not given) | 72.9* | 98.3* | 91.1* | 92.0* | 95.6* | 93.4* | 22.6* | 88.8* | Gli-Sufu confirm=93.1*;Gli cytotox=76.8*;Wnt3a counter=103.0*
CC12CC[C@H]3[C@@H](CCC4(O)C[C@H](O)CCC34/C=N/NC(=O)c3ccccc3[N+](=O)[O-])C1(O)CCC2C1=CC(=O)OC1 (stereo not given in full) | -70.3 | -4.4 | 14.3 | -13.0 | 3.1 | -1.6 | · | ·
C[C@H](Cc1ccc(OCC(=O)O)cc1)NC[C@H](O)c1cccc(Cl)c1 | -18.3 | · | · | -19.5 | · | · | · | ·
CC1=CC2OC3CC4OC(=O)C=CC=CC(=O)OCCC(C)C(O)C(=O)OCC2(CC1)C4(C)C31CO1 (stereo not given) | 71.0* | 98.7* | 92.0* | 90.0* | 95.0* | 94.3* | 16.6* | 87.0*
C[n+]1c(-c2ccccc2)cc(-c2ccc(O)cc2)cc1-c1ccccc1 | -4.6 | 15.6 | 11.3 | -4.2 | -8.8 | 5.5 | · | ·
Nc1ncnc2c1ccn2[C@@H]1O[C@H](CO)[C@@H](O)[C@H]1O | 63.6* | 102.6* | 22.6 | 63.7* | 81.8* | 89.2* | 32.1* | 50.6*
CC(C)S(=O)(=O)N1Cc2ccc(Br)cc2-n2nncc2C1 | 9.5 | · | · | 11.8 | · | · | · | ·
COc1cc2c(c3oc4cccc(O)c4c(=O)c13)[C@@H]1C=CO[C@@H]1O2 | -6.4 | · | · | -23.8 | · | · | · | ·
CC(=O)N1c2ccccc2C(c2ccccc2)=NCC1C(=O)NCc1ccccc1 (stereo not given) | -9.2 | · | · | -17.8 | · | · | · | ·
O=C1C(=O)c2cccc3cccc1c23 | -12.1 | 15.2 | 6.8 | 1.6 | -10.6 | 13.8 | · | ·
CC(O)C1C=CC=CC(=O)OC2CC3OC4C5OC5(C)C(O)CC4(COC(=O)C(O)C(C)CCO1)C2(C)C31CO1 (stereo not given) | 72.6* | 100.2* | 91.9* | 92.0* | 95.8* | 94.4* | 24.7* | 92.3*
O=P(OCCCl)(OCCCl)OCCCl | 10.6 | · | · | 6.4 | · | · | · | ·
C=C1C(=O)O[C@@H]2C[C@@H](C)[C@@H]3C=CC(=O)[C@@]3(C)[C@@H](O)[C@H]12 | 84.5* | 87.1* | 96.7* | 97.0* | 37.2 | 61.3 | 83.9* | 99.4*
C[C@@H]1CN([C@H](C)CO)C(=O)CCCn2cc(nn2)CO[C@H]1CN(C)C(=O)Oc1cccc2ccccc12 | 1.7 | 8.4 | · | -4.5 | 14.5 | -9.1 | · | ·
O=C(NC1CCCCC1)N1Cc2cc(Br)ccc2-n2nncc2C1 | -11.1 | · | · | 8.6 | · | · | · | ·
CCN1/C(=C/C=C/C2=[N+](CC)c3ccccc3C2(C)C)C(C)(C)c2ccccc21 | 33.0 | 98.5* | · | 92.0* | 71.7* | 82.3* | 42.4* | 90.0*
Cc1ccc(C(O)(C(=O)OC(C)C)C(O)c2ccc(F)cc2)cc1 (stereo not given) | 18.3 | 11.9 | · | 9.7 | · | · | · | ·
COc1ccc(Cc2nccc3cc(OC)c(OC)cc23)cc1OC | -11.2 | 35.7 | 32.8 | 39.7* | 9.9 | 4.3 | -3.0 | 13.5
CC(C)c1oc(=O)cc2c1[C@@H](O)[C@H]1OC(=O)[C@@]3(C)C[C@@H](O)[C@@H](O)[C@@]2(C)C13 (stereo not given in full) | 49.2 | 92.2* | 46.5 | 40.9* | 9.7 | 76.1* | -17.9 | 29.6
C[C@@H]1O[C@@H](O[C@@H]2C=C3CC[C@@H]4C(CC[C@]5(C)[C@@H](c6ccc(=O)oc6)CC[C@]45O)[C@@]3(C)CC2)[C@H](O)[C@H](O)[C@H]1O (stereo not given in full) | 58.1* | 99.5* | -1.6 | 72.6* | 93.3* | 91.3* | 54.8* | 80.5*
